{"source": "PubChem BioAssay (NCATS)", "key": {"[1]": {"molecular_target": "Catechol O-methyltransferase (Homo sapiens) (UniProt P21964)", "sequence (P21964 whole entry, looked up)": "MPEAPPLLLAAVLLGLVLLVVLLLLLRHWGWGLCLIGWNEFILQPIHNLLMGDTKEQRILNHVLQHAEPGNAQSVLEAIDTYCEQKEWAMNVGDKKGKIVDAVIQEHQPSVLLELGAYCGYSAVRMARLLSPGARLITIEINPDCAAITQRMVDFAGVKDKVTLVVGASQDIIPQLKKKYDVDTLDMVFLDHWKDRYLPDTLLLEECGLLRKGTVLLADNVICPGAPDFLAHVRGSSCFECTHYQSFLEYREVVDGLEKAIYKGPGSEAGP", "assay": "Confirmatory Screen for Target Class Profiling of Small Molecule Inhibitors of Methyltransferases (AID 1745852; calls by dose curve)", "conditions": "MTase-Glo luminescence, SAH detection, recombinant enzyme; measured here: COMT max response; stronger effect = lower value"}, "[2]": {"molecular_target": "Guanidinoacetate N-methyltransferase (Homo sapiens) (UniProt Q14353)", "assay": "Confirmatory Screen for Target Class Profiling of Small Molecule Inhibitors of Methyltransferases (AID 1745852); further: potency means the concentration at half of the fitted maximal effect; on activity change, negative = inhibition: on the % scale 0 is the no-effect control and ±100 the full control effect", "conditions": "MTase-Glo luminescence, SAH detection, recombinant enzyme; activity change, negative = inhibition: at 57.3 µM (top of the series) unless noted; series mostly up to 57.3 µM"}, "[3]": {"molecular_target": "Nicotinamide N-methyltransferase (Homo sapiens) (UniProt P40261)", "sequence (P40261 whole entry, looked up)": "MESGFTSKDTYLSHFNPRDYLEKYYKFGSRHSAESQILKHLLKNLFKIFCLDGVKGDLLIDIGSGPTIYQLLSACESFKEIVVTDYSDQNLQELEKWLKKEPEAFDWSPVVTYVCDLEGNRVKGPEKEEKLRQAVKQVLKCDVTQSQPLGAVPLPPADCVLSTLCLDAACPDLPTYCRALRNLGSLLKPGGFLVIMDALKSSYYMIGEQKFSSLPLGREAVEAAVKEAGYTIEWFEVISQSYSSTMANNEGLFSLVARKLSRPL", "assay": "Confirmatory Screen for Target Class Profiling of Small Molecule Inhibitors of Methyltransferases (AID 1745852)", "conditions": "MTase-Glo luminescence, SAH detection, recombinant enzyme; measured here: NNMT max response; stronger effect = lower value"}, "[4]": {"molecular_target": "Phenylethanolamine N-methyltransferase (Homo sapiens) (UniProt P11086)", "sequence (P11086 whole entry, looked up)": "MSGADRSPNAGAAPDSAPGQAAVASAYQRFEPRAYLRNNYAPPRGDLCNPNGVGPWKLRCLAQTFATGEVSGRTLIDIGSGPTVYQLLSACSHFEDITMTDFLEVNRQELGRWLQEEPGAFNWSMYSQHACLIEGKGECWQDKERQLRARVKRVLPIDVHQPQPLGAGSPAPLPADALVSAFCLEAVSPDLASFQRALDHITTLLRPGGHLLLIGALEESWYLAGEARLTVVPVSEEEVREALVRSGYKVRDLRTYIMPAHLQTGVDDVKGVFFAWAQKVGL", "assay": "Confirmatory Screen for Target Class Profiling of Small Molecule Inhibitors of Methyltransferases (AID 1745852)", "conditions": "MTase-Glo luminescence, SAH detection, recombinant enzyme; measured here: PNMT max response; stronger effect = lower value"}, "[5]": {"assay": "NCATS anti-infectives library activity on HEK293 viability as a counter-qHTS vs the C. elegans viability qHTS (AID 1745854);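 further: HEK293 cells exposed to compounds for 24 hr before the viability read; on the % scale 0 is the no-effect control and ±100 the full control effect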", "conditions": "HEK293 viability counter-screen; series mostly up to 41.8 µM", "summary_of_the_method": "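Compound titrations (final up to 41.7 uM) were incubated with HEK293 cells for 24 hr at 37C under 5% CO2. Viable cells were quantified with CellTiter-Glo after 10 min at ambient temperature.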"}, "[6]": {"molecular_target": "Glutathione peroxidase 1 (Homo sapiens) (UniProt P07203)", "sequence (P07203 whole entry, looked up)": "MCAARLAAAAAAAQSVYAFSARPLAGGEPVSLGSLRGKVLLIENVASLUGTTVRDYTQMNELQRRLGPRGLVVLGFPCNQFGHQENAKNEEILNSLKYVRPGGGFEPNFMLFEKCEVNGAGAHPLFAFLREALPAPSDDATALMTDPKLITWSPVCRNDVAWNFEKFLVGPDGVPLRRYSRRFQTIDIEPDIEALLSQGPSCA", "assay": "Primary qHTS Assay for Inhibitors of Recombinant Selenoprotein Glutathione Peroxidase 1 (GPX1) (AID 1845191); further: nearly all actives have a fitted effect of over 65% in size; further: potency means the concentration at half of the fitted maximal effect", "conditions": "recombinant GPX1, GR-coupled NADPH fluorescence, 15 min; series mostly up to 48.8 µM", "summary_of_the_method": "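GR-coupled readout: NADPH consumption tracked by fluorescence, ex 340/em 450 nm, at t=0 and after 15 min at RT. Final mix 10 nM GPX1, 1 mM GSH, 0.5 mM CHP, 0.5 mM NADPH, 100 nM GR, 0.01% BSA, following 30 min enzyme–compound preincubation.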"}}, "note": "Inconclusive results are not listed. Activity calls are given as the source filed them. Unless noted, the call rests on the fitted dose curve; in most records, active means well fitted curve in the direction sought with a large enough effect; inconclusive means small, poorly fitted or top-dose-only effect, or another doubt; inactive means no such curve, though single readings can be large; an effect the other way counts as inactive or inconclusive."}
{"smiles": "COc1ccc(CCNc2nc3c(S(=O)(=O)c4ccccc4)nnn3c3ccccc23)cc1OC", "values": [{"measurement": "activity", "setting": "[1]", "result": -10.7, "unit": "%"}, {"measurement": "activity change, negative = inhibition", "setting": "[2]", "result": -7.04, "unit": "%"}, {"measurement": "activity", "setting": "[3]", "result": -17.5, "unit": "%"}, {"measurement": "activity", "setting": "[4]", "result": -12.4, "unit": "%"}]}
{"smiles": "CCCCN1C(=O)c2cc(C(=O)NCc3ccc(OC)cc3OC)nn2CC1(C)C(=O)NC1CCCC1", "note": "(centres undefined)", "values": [{"measurement": "activity", "setting": "[1]", "result": 0.43, "unit": "%"}, {"measurement": "activity change, negative = inhibition", "setting": "[2]", "result": 0, "unit": "%"}, {"measurement": "activity", "setting": "[3]", "result": -36.8, "unit": "%"}, {"measurement": "activity", "setting": "[4]", "result": -3.65, "unit": "%"}]}
{"smiles": "Cc1ccc(N(C)S(=O)(=O)c2ccc3c(c2)n(C)c(=O)n3C)cc1", "values": [{"measurement": "activity", "setting": "[1]", "result": -6.35, "unit": "%"}, {"measurement": "Potency", "setting": "[2]", "result": "0.192 µM (active)"}, {"measurement": "activity", "setting": "[3]", "result": -47, "unit": "%"}, {"measurement": "activity", "setting": "[4]", "result": -7.47, "unit": "%"}]}
{"smiles": "CC(C)NC(=O)c1ccccc1OCC1CCCN(Cc2cn(C)c3ccccc23)C1", "note": "(centres undefined)", "values": [{"measurement": "activity", "setting": "[1]", "result": 8.45, "unit": "%"}, {"measurement": "activity change, negative = inhibition", "setting": "[2]", "result": 14.4, "unit": "%"}, {"measurement": "activity", "setting": "[3]", "result": 4.67, "unit": "%"}, {"measurement": "activity", "setting": "[4]", "result": 10.4, "unit": "%"}]}
{"smiles": "CCOc1cc(CNc2ccc(C(=O)O)cc2)ccc1OCc1ccccc1", "values": [{"measurement": "activity", "setting": "[1]", "result": -41.3, "unit": "%"}, {"measurement": "activity change, negative = inhibition", "setting": "[2]", "result": 0.912, "unit": "%"}, {"measurement": "activity", "setting": "[3]", "result": -22.2, "unit": "%"}, {"measurement": "activity", "setting": "[4]", "result": -2.65, "unit": "%"}]}
{"smiles": "Cc1ccc(C2Nc3ccccc3C(=O)N2c2ccccc2)s1", "note": "(centres undefined)", "values": [{"measurement": "Potency", "setting": "[5]", "result": "inactive"}]}
{"smiles": "CN1CCN(c2ncnc3sc4c(c23)CCNC4)CC1", "values": [{"measurement": "activity", "setting": "[1]", "result": -1.43, "unit": "%"}, {"measurement": "activity change, negative = inhibition", "setting": "[2]", "result": 0.536, "unit": "%"}, {"measurement": "activity", "setting": "[3]", "result": -71.2, "unit": "%"}, {"measurement": "activity", "setting": "[4]", "result": -15, "unit": "%"}]}
{"smiles": "S=C(NCCc1ccccn1)Nc1ccc(Br)cn1", "values": [{"measurement": "Potency", "setting": "[5]", "result": "inactive"}]}
{"smiles": "O=S(=O)(Cl)c1ccc(-c2ccccc2)cc1", "values": [{"measurement": "Potency", "setting": "[5]", "result": "inactive"}]}
{"smiles": "CC(C)c1nccn1CCCNC(=O)c1ccc(N2CCCC(CO)C2)nc1", "note": "(centres undefined)", "values": [{"measurement": "activity", "setting": "[1]", "result": 2.58, "unit": "%"}, {"measurement": "activity change, negative = inhibition", "setting": "[2]", "result": 1.26, "unit": "%"}, {"measurement": "activity", "setting": "[3]", "result": 6.68, "unit": "%"}, {"measurement": "activity", "setting": "[4]", "result": 5.49, "unit": "%"}]}
{"smiles": "CC(=O)Cc1cc(=O)c2c(C)cc(O)c(C3OC(CO)C(O)C(O)C3O)c2o1", "note": "(centres undefined)", "values": [{"measurement": "Potency", "setting": "[5]", "result": "inactive"}]}
{"smiles": "Cc1ccccc1Sc1ccc(/C=C2\\SC(=S)NC2=O)cc1[N+](=O)[O-]", "values": [{"measurement": "activity", "setting": "[1]", "result": -5.04, "unit": "%"}, {"measurement": "Potency", "setting": "[2]", "result": "42.9 µM (active)"}, {"measurement": "activity", "setting": "[3]", "result": -72.5, "unit": "%"}, {"measurement": "activity", "setting": "[4]", "result": -30.1, "unit": "%"}, {"measurement": "Potency", "setting": "[6]", "result": "inactive"}]}
{"smiles": "OC[C@H]1O[C@@H](Oc2c(O)cc(O)cc2/C=C/c2ccc(O)cc2)[C@H](O)[C@@H](O)[C@@H]1O", "values": [{"measurement": "Potency", "setting": "[5]", "result": "inactive"}]}
{"smiles": "CC(C)Cn1c(=O)c2ccccc2n2c(CCC(=O)N3CCN(Cc4ccccc4)CC3)nnc12", "values": [{"measurement": "activity", "setting": "[1]", "result": 0.0224, "unit": "%"}, {"measurement": "activity change, negative = inhibition", "setting": "[2]", "result": 2.81, "unit": "%"}, {"measurement": "activity", "setting": "[3]", "result": -55.9, "unit": "%"}, {"measurement": "activity", "setting": "[4]", "result": -3.34, "unit": "%"}]}
{"smiles": "COc1ccc(C2CC(=O)c3cc(-c4nc(-c5cccc([N+](=O)[O-])c5)cs4)c(=O)n(-c4ccccc4N)c3C2)cc1", "note": "(centres undefined)", "values": [{"measurement": "activity", "setting": "[1]", "result": -0.514, "unit": "%"}, {"measurement": "activity change, negative = inhibition", "setting": "[2]", "result": -4.17, "unit": "%"}, {"measurement": "activity", "setting": "[3]", "result": -5.71, "unit": "%"}, {"measurement": "activity", "setting": "[4]", "result": -5.29, "unit": "%"}, {"measurement": "Potency", "setting": "[6]", "result": "inactive"}]}
{"smiles": "NC1=N[C@@](c2cccc(-c3cncnc3)c2)(c2ccnc(C(F)F)c2)c2cccc(F)c21", "values": [{"measurement": "Potency", "setting": "[5]", "result": "inactive"}]}
{"smiles": "COc1cc2nc(N3CCCCC3)nc(NC3CCN(C)CC3)c2cc1OC", "values": [{"measurement": "activity", "setting": "[1]", "result": 1.4, "unit": "%"}, {"measurement": "activity change, negative = inhibition", "setting": "[2]", "result": 3.17, "unit": "%"}, {"measurement": "activity", "setting": "[3]", "result": -11.7, "unit": "%"}, {"measurement": "activity", "setting": "[4]", "result": -7.42, "unit": "%"}, {"measurement": "Potency", "setting": "[6]", "result": "18 µM (active)"}]}
{"smiles": "O=c1cc(-c2ccc(O)c(O)c2)oc2c([C@@H]3O[C@H](CO)[C@@H](O)[C@H](O)[C@H]3O)c(O)cc(O)c12", "values": [{"measurement": "Potency", "setting": "[5]", "result": "inactive"}]}
